# Measurements taken from the supplement of paper PMC6555819.
# Tests used:
# Test in all cases: PBM binding z-score (relative to random genomic background probes); higher = stronger binding; sequences stand for … in GC…GCGATTGACAGCGTAGAATGAAGG
# [1] = system: PPARg:RXRa DBDmut IVT, anti-RXR (DBD mutation: RXRa K156A/R161A, NR concentration 270 nM, RXRa partner concentration 90 nM)
# Procedure, shortened: (§1)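 Custom Agilent 4×180K protein-binding microarrays carried double-stranded probes. Their 34-nt variable regions held direct-repeat seeds, single-nucleotide variants, half-site ablations and random human genomic background sequences. Arrays were incubated 1 h with ligand-free nuclear receptor dimers in PBS pH 7.4, 2% milk, 0.02% Triton X-100, 1 mM DTT, 0.2 mg/mL BSA and 0.4 mg/ml salmon testes DNA. Antibodies against each partner (one per run) detected binding, and scanned fluorescence was regression-normalized. Binding z-scores use random background probes as reference.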
# [2] = system: PPARg:RXRa IVT, anti-PPARg (NR concentration 270 nM, RXRa partner concentration 90 nM)
# Procedure, shortened: as §1
# [3] = system: PPARg DBDmut:RXRa IVT, anti-PPARg (DBD mutation: PPARg1 K132A/R137A, NR concentration 270 nM, RXRa partner concentration 90 nM)
# Procedure, shortened: as §1
# [4] = system: PPARg DBDmut IVT, anti-PPARg (DBD mutation: PPARg1 K132A/R137A, NR concentration 270 nM)
# Procedure, shortened: as §1
# [5] = system: PPARg homodimer (NR concentration 180 nM)
# Procedure, shortened: as §1
# [6] = system: PXR:RXRa (NR concentration 270 nM, RXRa partner concentration 90 nM)
# Procedure, shortened: as §1
# [7] = system: PXR homodimer (NR concentration 270 nM)
# Procedure, shortened: as §1
# [8] = system: RARa:RXR (NR concentration 270 nM, RXRa partner concentration 90 nM)
# Procedure, shortened: as §1
# [9] = system: RARa homodimer (NR concentration 270 nM)
# Procedure, shortened: as §1
# [10] = system: RARb:RXRa (NR concentration 270 nM, RXRa partner concentration 90 nM)
# Procedure, shortened: as §1
# [11] = system: RARb homodimer (NR concentration 270 nM)
# Procedure, shortened: as §1
# [12] = system: RARg:RXRa (NR concentration 270 nM, RXRa partner concentration 90 nM)
# Procedure, shortened: as §1
# [13] = system: RARg homodimer (NR concentration 270 nM)
# Procedure, shortened: as §1
# [14] = system: RXRa DBDmut IVT, anti-RXR (DBD mutation: RXRa K156A/R161A, NR concentration 90 nM)
# Procedure, shortened: as §1
# [15] = system: RXRa homodimer (NR concentration 180 nM)
# Procedure, shortened: as §1
# [16] = system: THRa:RXRa (NR concentration 90 nM, RXRa partner concentration 90 nM)
# Procedure, shortened: as §1
# [17] = system: THRa homodimer (NR concentration 90 nM)
# Procedure, shortened: as §1
# [18] = system: VDR:RXRa (NR concentration 270 nM, RXRa partner concentration 90 nM)
# Procedure, shortened: as §1
# [19] = system: VDR homodimer (NR concentration 270 nM)
# Procedure, shortened: as §1
Sequence,PBM binding z-score [1],PBM binding z-score [2],PBM binding z-score [3],PBM binding z-score [4],PBM binding z-score [5],PBM binding z-score [6],PBM binding z-score [7],PBM binding z-score [8],PBM binding z-score [9],PBM binding z-score [10],PBM binding z-score [11],PBM binding z-score [12],PBM binding z-score [13],PBM binding z-score [14],PBM binding z-score [15],PBM binding z-score [16],PBM binding z-score [17],PBM binding z-score [18],PBM binding z-score [19]
CCTTACGGGTCACTGACAGCTTATAGCATTTGGA,3.83,3.59,0.471,0.264,2.05,2.79,-0.111,3.44,1.14,3.84,2.97,4.67,4.43,2.04,4.76,2.32,0.275,3.11,0.89
CATACAGGGTAAGCTAGGCCAGAGTAGGGACGGC,0.432,0.87,-0.00431,-0.34,-0.902,-0.7,-0.446,-0.142,0.0109,0.588,0.192,0.225,0.59,-0.744,0.077,1.49,-0.191,-0.528,-0.259
CCTGCTAGGACAATGGTCAGCTAAAGCAGCTCGC,0.194,-0.56,-1.25,-2.24,-1.14,-0.961,-0.715,-0.928,-0.846,0.219,-0.0607,-0.421,-0.262,0.179,-0.865,0.0505,-0.399,,-0.794
ATATGTAGGTTAGCGGGGGTCATTCAGACTAGGC,7.07,6.87,5.31,9.65,3.57,6.34,3.48,5.77,1.94,3.55,4.17,5.25,4.26,2.7,6.22,4.82,2.75,,5.45
GCTTACGGGTCAAAGGTTATGGCATGAATAGAAT,5.17,5.79,1.49,1.1,3.11,6.13,0.477,8.41,1.41,4.56,3.46,6.98,5.3,2.31,9.82,3.79,0.408,,1.51
AGAATGAGGTTAACAAAGATCAGGGAAACGCTTG,3.76,3.12,0.964,0.512,0.76,1.72,0.159,2.07,1.01,2.01,0.892,2.1,1.73,1.27,2.69,2.57,0.682,,0.0806
ACTCGGGGGACAAAGGTCAGAGCTACGCCAGTGA,2.49,5.75,7.4,7.53,5.43,5.36,1.26,6.35,2.37,4.91,4.56,7.2,6.12,2.06,6.34,3.82,1.07,,1.81
ACCAGCAGGCCAAGGGTCACTCAAGATTAGTCCG,-0.293,2.57,-0.621,-0.244,2.32,2.95,-0.192,3.93,0.0192,3.37,3.61,4.08,3.49,0.237,4.04,2.63,0.148,,1.1
CCTAGTTGGTCAGGAAGTCACACACCGGATATGA,0.63,0.621,-0.0162,0.0813,1.03,0.246,0.549,0.014,1.63,0.892,1,0.765,0.857,0.171,0.568,0.226,0.522,,0.457
ACTAGTTGGTCAGCTGGGGTCACACACAATTCGG,1.23,2.46,0.596,-0.0449,2.5,5.82,1.23,6.17,0.784,3.33,4.07,4.45,3.92,1.28,5.58,4.71,3.54,,3.33
AGACAAAGTTCAGGACGAGGTAACGTAAAGCACG,-0.362,0.619,0.472,0.977,1.38,3.02,0.806,3.06,0.776,4.18,3.04,4.75,4.73,2.87,2.9,3.86,1.51,,2.08
CGTCCAAGGTCAATGCTAGCTCAGTGAAAGCATT,3.17,3.23,-0.245,-0.858,0.0664,3.48,0.507,3.92,0.334,5.02,3.86,5.61,6.7,3.48,5.19,3.64,2.02,,1.83
CAAACTAGGTCAAAGGTCAGAGTCGAGCCAACCA,8.97,9.43,6.85,6.78,5.97,6.67,1.28,8.46,3.04,5.44,5.01,8.13,6.87,2.57,9.54,4.59,1.56,,2.39
CCTCCAAGGTCATAGGAGGTCAGTGAAGACAGAT,2.72,4.01,1.58,0.448,4.5,6.72,4.74,5.96,2.34,5.09,5.33,6.72,7.01,3.01,6.79,5.36,3.1,,4.12
AGTCAAAGTTCAGGACGAGGTAAAGTAAAGCACG,0.127,1.81,0.318,0.49,2.36,2.86,1.28,2.84,1.52,4.33,3.05,4.76,4.51,3.04,3.22,3.78,1.51,,2.35
